The test system of test [1] is Molm13. Briefly: cell viability relative to DMSO control (bortezomib = 0%); higher = less growth inhibition. Particulars: 10 nM; 72 h. A digest of the protocol: (§1)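 Cell viability was assessed by CellTiter-Glo luminescence. Acute myeloid leukemia cells were seeded at 1000 cells per well in 50 µL on a 384-well library of 679 compounds at a single 10 nM dose for 72 h. Per-plate linear regression set DMSO-treated cells at 100% and positive-control-treated cells at 0%.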

The subject of test [2] is Mv4-11. The test is described as above. Particulars: 10 nM; 72 h. A digest of the protocol: as §1

The structures appear in SMILES notation. Where “and” joins values, the source holds several entries; their conditions need not be identical. Equal entries are not always repeated. Structures can show the parent of a compound that is named as a salt. ± gives the standard deviation of the averaged measurements.

Consider `CC[C@@](C)(Nc1ccnc(-c2c[nH]c3ncccc23)n1)C(=O)NCC(F)(F)F` [Decernotinib(VX-509)], for which the cell viability (as a rule, a read-out of living cells in per cent, often relative to untreated cells) in test [1] is 98.6 ± 1.4%; in test [2], 89.3 ± 6.1%.
As for `Clc1cnccn1` [2-Chloropyrazine], the cell viability in test [1] was determined as 113 ± 6.1%; in test [2], 94.5 ± 27%.
Regarding `CN1CCC(CNc2ccc3ncc(-c4cccc(OC(F)(F)F)c4)n3n2)CC1` [SGI-1776 free base], the cell viability in test [1] amounted to 92.3 ± 5.5%; in test [2], 97.7 ± 14%.
In the same order, the values of `COc1cc(C(=O)N2CCC(N3CCN(C)CC3)CC2)ccc1Nc1ncc2c(n1)N(C)c1ccccc1C(=O)N2C` are 97.52 ± 0.43% and 104 ± 5.1%.
Turning to `CNc1nc(Nc2cn(C(C)(C)C#N)nc2C)ncc1C(F)(F)F`, the cell viability in test [1] was found to be 109 ± 2.8%; in test [2], 117 ± 11%.
In the same order, the values of `FC(F)(F)c1ccc(CNc2ccc(Cc3c[nH]c4ncc(Cl)cc34)cn2)cn1` are 89.207 ± 0.064% and 105 ± 16%.
In the case of `COc1ccc(COc2ccc(Cc3cnc(N)nc3N)cc2OC)cc1`, the values for the cell viability in test [1] and in test [2] were 110 ± 17% and 123 ± 11%, respectively.
`CCCCCCCCCCCCC/C=C/[C@@H](O)[C@H](CO)N(C)C` [N,N-Dimethylsphingosine]: the cell viability in test [1] is 108 ± 20%; in test [2] it was 115 ± 6.7%.
In the same order, the values of `c1ccc2c(-c3cnn4cc(-c5ccc(N6CCNCC6)cc5)cnc34)ccnc2c1` are 98 ± 20% and 112 ± 6.1%.
In the same order, the values of `C=CC(=O)Nc1cccc(Nc2nc(Nc3ccc(OCCOC)cc3)ncc2F)c1` are 103 ± 10% and 110 ± 6.4%.
In the same order, the values of `Cn1cc(-c2cnn3c(N)c(Br)c([C@@H]4CCCNC4)nc23)cn1` are 92.5 ± 4.6% and 104 ± 4.8%.
Regarding `COc1cc(OC)c(/C=C/S(=O)(=O)Cc2ccc(OC)c(OP(=O)(O)O)c2)c(OC)c1` [Briciclib], the cell viability in test [1] amounted to 114 ± 25%; in test [2] it was 106 ± 11%.
On to `O=C(O)c1cc(O)c2c(c1)[C@@H]([C@H]1c3cc(C(=O)O)cc(O)c3C(=O)c3c(O[C@@H]4O[C@H](CO)[C@@H](O)[C@H](O)[C@H]4O)cccc31)c1cccc(O[C@@H]3O[C@H](CO)[C@@H](O)[C@H](O)[C@H]3O)c1C2=O` [Sennoside B], for which the cell viability is 101 ± 12% in test [1] and 91.4 ± 16% in test [2].
For `COC(=O)c1c2c(c3ccccc3c1O)OC(C)(C)C=C2` [Mollugin], the cell viability in test [1] came to 98 ± 1.6%; in test [2], 100 ± 7.8%.
In the case of `O=C(Nc1cc(C(F)(F)F)ccc1N1CCCCC1)c1ccncc1`, the cell viability in test [1] worked out at 99.5 ± 9.8%; in test [2] it was 129 ± 17%.
In the same order, the values of `CCCCCCCCCCCCc1ccc(S(=O)(=O)Nc2nncs2)cc1` are 108 ± 3% and 100 ± 2%.
`N#Cc1c(NC(=O)c2cccc3ccccc23)sc2c1CCCC2`: the cell viability in test [1] turned out to be 102 ± 21%; in test [2], 114 ± 4.2%.
As to `c1ccc(-c2[nH]ncc2-c2ccnc3ccccc23)nc1`, the cell viability is 102% and 105% in test [1]; 111% and 113% in test [2].
On to `C=CC(=O)Nc1cc(Nc2nccc(-c3cn(C)c4ccccc34)n2)c(OC)cc1N(C)CCN(C)C`, for which the cell viability in test [1] came out at 107 ± 17%; in test [2], 114 ± 3.5%.
As to `CC(C)NCC(O)c1ccc(O)c(O)c1` (configuration not stated) [Isoprenaline hydrochloride], the cell viability in test [1] worked out at 114 ± 3.4%; in test [2], 101 ± 17%.
With `CS(=O)(=O)N1CCc2c(-c3cnc(N)nc3)nc(N3CCOCC3)nc21`, the cell viability in test [1] is 119.7 ± 0.72%; in test [2] it was 126 ± 9.7%.
With `CC(C)c1ccc2c(c1)CC[C@@H]1[C@@](C)(CN)CCC[C@@]21C` [Leelamine (hydrochloride)], the cell viability amounted to 101.6 ± 0.018% in test [1] and 96.46 ± 0.32% in test [2].
In the same order, the values of `Oc1cccc(Nc2ncc(F)c(Nc3cccc(O)c3)n2)c1` are 83 ± 15% and 96.5 ± 16%.
In the same order, the values of `Nc1[nH]nc2nnc(-c3c(-c4ccccc4)nn4ccccc34)cc12` are 95.5 ± 1.6% and 109 ± 11%.
In the same order, the values of `CNC(=O)c1cc(Oc2ccc(NC(=O)Nc3cc(C(C)(C)C)nn3-c3ccc4ncccc4c3)c(F)c2)ccn1` [DCC-2036 (Rebastinib)] are 95.7 ± 1.2% and 107 ± 7.3%.
`Nc1cccc(-c2nc(N3CCOCC3)c3oc4ncccc4c3n2)c1` [PIK-inhibitors]: the cell viability in test [1] worked out at 82.5 ± 19%; in test [2], 103 ± 15%.
In the same order, the values of `C=CC(=O)N1CCC[C@@H](n2nc(-c3ccc(Oc4ccccc4)cc3)c3c(N)ncnc32)C1` are 95.3 ± 9.3% and 93.2 ± 4.6%.
Consider `Nc1n[nH]c(N)c1N=Nc1ccc(O)cc1`, for which the cell viability in test [1] stood at 117 ± 6.2%; in test [2], 110 ± 14%.
For the compound `CCCCCCCCCCCCCCCCn1cc[n+](Cc2ccccc2)c1C`, the cell viability was determined as 124 ± 5.5% in test [1] and 111 ± 5.8% in test [2].
Turning to `CCCCCCCCCC(=O)CC(O)S(=O)(=O)O` (configuration not stated) [Sodium houttuyfonate], the figures for the cell viability in test [1] and in test [2] were 108 ± 1.5% and 106 ± 1.1%, respectively.
Regarding `CNC(=O)c1ccccc1Nc1nc(Nc2ccc(N3CCOCC3)cc2OC)ncc1Cl`, the figures for the cell viability in test [1] and in test [2] were 90.55 ± 0.19% and 109 ± 5.5%, respectively.
In the same order, the values of `N[C@@H]1CCCN(c2c(/C=C3\SC(=O)NC3=O)cccc2-c2ccccc2)C1` are 103 ± 1.3% and 125 ± 9.2%.
In the same order, the values of `Cc1ccc(NC(=O)c2ccc(CN3CCN(C)CC3)cc2)cc1Nc1nccc(-c2cccnc2)n1` [Imatinib (STI571)] are 97.6 ± 9.5% and 97.2 ± 9.2%.
In the same order, the values of `CC1(COc2ccc3c(c2)ncn3-c2ccc3cccc(N4CCC(N)CC4)c3n2)COC1` [Crenolanib] are 14.9 ± 3.8% and 18.2 ± 5.8%.
Turning to `N#Cc1cccc(-c2c[nH]c3ncnc(N4CCOCC4)c23)c1`, the cell viability in test [1] came out at 109 ± 23%; in test [2] it was 100 ± 8.2%.
In the same order, the values of `NCC(=O)Nc1ccc(-n2nc(C(F)(F)F)cc2-c2ccc3c(ccc4ccccc43)c2)cc1` are 114 ± 8.5% and 101 ± 12%.

(Values after the supplement of paper PMC8699584.)
